Screens from PubChem.
Most compounds without a hit are left out; they make up all but 2.3% or so of the library.
Beta2AR agonist = beta2AR agonists driving receptor internalization, primary screen, cell-based, FAP fluorogen, flow cytometry; Beta-2 adrenergic receptor (Homo sapiens), P07550; Am2.2-beta2AR cells; response, % (test concentration not listed); hit rate 0.43% among 340,000;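 active = response above a set limit, near 3 SD of response in nonfluorescent compounds, cut at about 42% in these data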
ABHD5-PLIN5 inh = ABHD5-PLIN5 interaction inhibitors, primary screen, cell lysate, split luciferase complementation, luminescence | Perilipin-5 (Homo sapiens) + 1-acylglycerol-3-phosphate O-acyltransferase ABHD5 (Homo … | Split G. princeps luciferase complementation, 4 h | inhibition, % at 4 µM | hit rate 0.78% among 360,000;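 active = inhibition above the mean inhibition across every tested compound plus 3 SD, cut at about 22% in these data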
Target sequence (Q00G26 whole entry, looked up): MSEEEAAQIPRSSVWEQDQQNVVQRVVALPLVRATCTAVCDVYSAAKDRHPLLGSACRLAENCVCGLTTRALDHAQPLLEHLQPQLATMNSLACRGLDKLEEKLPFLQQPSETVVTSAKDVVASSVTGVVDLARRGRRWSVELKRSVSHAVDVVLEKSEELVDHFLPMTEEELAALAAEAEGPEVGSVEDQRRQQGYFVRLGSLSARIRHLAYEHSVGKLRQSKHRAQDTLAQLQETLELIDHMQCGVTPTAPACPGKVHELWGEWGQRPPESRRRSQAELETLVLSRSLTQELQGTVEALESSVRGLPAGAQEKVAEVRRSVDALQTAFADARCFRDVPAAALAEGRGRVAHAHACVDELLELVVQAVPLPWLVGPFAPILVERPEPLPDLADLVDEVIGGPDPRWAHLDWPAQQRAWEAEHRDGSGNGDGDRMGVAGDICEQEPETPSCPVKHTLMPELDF
Target sequence (Q8WTS1 whole entry, looked up): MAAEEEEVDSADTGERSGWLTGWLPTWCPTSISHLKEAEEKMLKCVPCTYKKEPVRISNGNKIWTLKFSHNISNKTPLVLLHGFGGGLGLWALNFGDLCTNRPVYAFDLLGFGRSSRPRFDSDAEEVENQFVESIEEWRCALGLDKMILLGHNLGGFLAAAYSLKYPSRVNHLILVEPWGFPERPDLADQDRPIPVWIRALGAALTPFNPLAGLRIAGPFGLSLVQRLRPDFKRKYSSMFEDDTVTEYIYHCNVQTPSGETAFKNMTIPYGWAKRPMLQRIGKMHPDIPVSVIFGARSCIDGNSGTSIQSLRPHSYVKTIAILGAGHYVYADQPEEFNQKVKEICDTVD
NTR1 agonist = agonists of human NTR1, primary screen, imaging, U2OS cells, beta-arrestin-GFP, high content | NTR1-U2OS beta-arrestin-GFP spot imaging, agonist mode | activation, % at 20 µM | hit rate 0.17% among 330,000;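 active = activation at or above 40% of the spot to cytoplasm intensity ratio, with at least 20 cells analyzed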
HTR2A ag = mouse Htr2a agonists via beta-arrestin recruitment, primary screen, cell-based, luminescence; CHO-K1 mHTR2A beta-arrestin complementation; percent of 30 µM serotonin response; activation, % at 7.6 µM; hit rate 0.66% among 360,000; AID 624169, 2012;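 active = activation above a run cutoff, the mean activation of all tested compounds plus 3 SD, cut at about 14% in these data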
Exocytosis inh = LAMP-1 surface exposure blockers, TALL-104 cells – cell-based, flow cytometry, MLPCN library, primary screen; AID 651702, 2012; hit rate 0.66% among 360,000; inhibition, % at 10 µM; TALL-104 LAMP-1 surface exposure; cells stimulated with thapsigargin and PMA;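 active = inhibition above about 55%, limit read from the data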
Beta2AR ag CP1 = beta2AR agonists via receptor internalization, confirmation, cell-based, FAP fluorogen, flow cytometry, single point, cherry pick 1. shares compounds with Beta2AR agonist. Am2.2-beta2AR cells, FAP surface receptor; stronger effect = lower value. percent response (surface receptor), % at 10 µM. hit rate 25% among 1,100. AID 540358, 2011;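 active = surface receptor percent response at or below 58%, roughly 3 SD from nonfluorescent compounds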
B2AR FAP counter = flagged in Am2.2 fluorescence counterscreen for beta-2AR agonists. 1,100 tested, under 10 active. AID 588765. shares compounds with Beta2AR agonist. calls only at 10 µM. Am2.2 cells, FAP fluorogen flow cytometry; stronger effect = lower value;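 active = percent response below a set limit in fluorescence channel 1 and below 50% in channel 8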
ABHD5-PLIN5 conf = ABHD5-PLIN5 interaction inhibitors, confirmation, biochemical, luminescence | shares compounds with ABHD5-PLIN5 inh | inhibition, % at 4 µM | hit rate 67% among 2,200 | AID 651612, 2012; in the data active = inhibition above about 23%
HNF4 split-luc = HNF4 dimerization inhibitors, counter-screen for ABHD5-PLIN5 interaction inhibitor project, biochemical, split-luciferase complementation, luminescence; shares compounds with ABHD5-PLIN5 inh; AID 651674, 2012; hit rate 77% among 2,200; inhibition, % at 4 µM;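 active = mean inhibition across replicate wells exceeding the computed hit threshold, cut at about 13% in these data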;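 also: light from luciferase halves that rejoin when HNF4 fusion proteins dimerize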
Exocytosis CP01 = inhibitors of lytic granule exocytosis, confirmation, TALL-104 cells, flow cytometry, Cherry Pick01. inhibition, % at 10 µM. hit rate 11% among 1,500. shares compounds with Exocytosis inh. LAMP-1 externalization; stimulated with PMA plus thapsigargin; in the data active = inhibition above about 60%
Large screens that a line does not name were inactive (follow-up assays come after a bar, where shown).

c1ccc(-c2nn[nH]n2)nc1	none
CCn1c(=O)c([N+](=O)[O-])c(NCCN(C)C)c2ccccc21	none
Cc1ccc(C2=C(O)c3ccccc3C(=O)C2=O)cc1	none
COc1ccc(NC(=O)Cn2nnc(C(=O)NCc3cccc(OC)c3)c2N)cc1	none
COc1cccc(CN2CCN(C(c3ccccc3)c3ccccc3)CC2)c1O	none
CCC(=O)N1CCc2cc(Br)cc(S(=O)(=O)N(C)c3ccc(OC)cc3)c21	Beta2AR agonist 101, Exocytosis inh 74 | Beta2AR ag CP1 19 | B2AR FAP counter inactive | Exocytosis CP01 inactive
COc1ccc(CSc2ccc(-c3nc4ccccn4c3NCc3ccccc3)cc2OC)cc1	Beta2AR agonist 75 | Beta2AR ag CP1 inactive | B2AR FAP counter inactive
O=C(Cn1sc2ccccc2c1=O)Nc1ccc(Br)cc1	ABHD5-PLIN5 inh 65.0 (no result: Beta2AR agonist, NTR1 agonist) | ABHD5-PLIN5 conf 81.3 | HNF4 split-luc 118.0
C=C(C)CNC(=S)NNC(=O)CCn1c2ccc(Cl)cc2c2cc(Cl)ccc21	none
O=C(c1cccc([N+](=O)[O-])c1)N1CCN(Cc2ccc3c(c2)OCO3)CC1	none
C=C(C)COc1ccc(-c2n[nH]c(C)c2-c2ccc(OC)cc2)c(O)c1	Beta2AR agonist 53, Exocytosis inh 65 | Beta2AR ag CP1 inactive | B2AR FAP counter inactive | Exocytosis CP01 98
COc1ccc(OC)c(S(=O)(=O)N2CCCC(C(=O)NCc3cccnc3)C2)c1 (stereo not drawn)	Beta2AR agonist 71 | Beta2AR ag CP1 inactive | B2AR FAP counter inactive
Cc1cccc(C)c1NC(=O)CN1C(=O)C2CC=CCC2C1=O (stereo not drawn)	none
COc1cccc(/C=C/C(=O)c2ccc(NC3=NCCCS3)cc2)c1	ABHD5-PLIN5 inh 45 | ABHD5-PLIN5 conf 74 | HNF4 split-luc 63
Clc1cccc(C2Nc3cccc4cccc(c34)N2)c1Cl	Exocytosis inh 93 | Beta2AR ag CP1 inactive | B2AR FAP counter inactive | Exocytosis CP01 inactive
CN=C(NC(=O)Nc1c(C)cccc1C)NC(=O)Nc1c(C)cccc1C	none
CCOc1ccccc1CNC(=O)C1CCN(c2nnc(C)c3c(C)n(-c4ccc(C)cc4)nc23)CC1	Beta2AR agonist 53, Exocytosis inh 58 | Beta2AR ag CP1 24 | B2AR FAP counter inactive | Exocytosis CP01 89
CCN(CC)C(=O)[C@H]1CC(CC(=O)NCc2ccc(OC)c(OC)c2)C(=O)N2CCc3c([nH]c4ccc(OC)cc34)[C@]12C (stereo partly drawn)	none
Cc1ccc(N(C)S(=O)(=O)c2cc(-c3cnc(C4CC4)o3)ccc2C)cc1	Beta2AR agonist 104, Exocytosis inh 97 | Beta2AR ag CP1 1.5 | B2AR FAP counter inactive | Exocytosis CP01 inactive
COc1c(N2C[C@@H]3CCCN[C@@H]3C2)c(F)cc2c(=O)c(C(=O)O)cn(C3CC3)c12	none
COc1cc(/C=C(\C#N)C(=O)NC2CCCCC2C)ccc1OS(=O)(=O)c1ccc(C)cc1 (stereo not drawn)	ABHD5-PLIN5 inh 37.6 | ABHD5-PLIN5 conf 66.6 | HNF4 split-luc 48.8
O=C(Nc1ccc(Nc2ccncc2)cc1)c1ccc(Nc2ccnc3ccc([N+](=O)[O-])cc23)cc1	Beta2AR agonist 69 (no result: NTR1 agonist) | Beta2AR ag CP1 inactive | B2AR FAP counter inactive
Cc1cc(N2CCN(c3ccc([N+](=O)[O-])c4cccnc34)CC2)c2ccccc2n1	Beta2AR agonist 95 | Beta2AR ag CP1 inactive | B2AR FAP counter inactive
Cc1ccc(/C=C/C(=O)Nc2cccc3ncccc23)o1	ABHD5-PLIN5 inh 42 | ABHD5-PLIN5 conf 30 | HNF4 split-luc 33
CCOc1ccc(-c2cc(C(=O)NCCCn3ccnc3)c3cc(Br)ccc3n2)cc1	Beta2AR agonist 50, Exocytosis inh 79 | Beta2AR ag CP1 inactive | B2AR FAP counter inactive | Exocytosis CP01 80
CC(O)C1CCC2C3CC[C@H]4CC(O)CCC4(C)C3CC3(OCCO3)C12C (stereo partly drawn)	none
CC(=O)Nc1ccc(S(=O)(=O)NCCc2csc(-c3cccnc3)n2)cc1	Beta2AR agonist 83 | Beta2AR ag CP1 13 | B2AR FAP counter inactive
CCCOc1cccc(C(=O)NCCNC(=O)c2ccco2)c1	none
C#CCOCCOCCOCCNc1nc(N2CCN(C(=O)CCCCCCCCCCNC(=O)[C@H]([C@@H](C)CC)n3cc(CCCCCN)nn3)CC2)nc(N2CCN(C(=O)CCCCCCCCCCNC(=O)[C@@H]([C@H](C)CC)n3cc(CCCCCN)nn3)CC2)n1	none (no result: Beta2AR agonist, ABHD5-PLIN5 inh, HTR2A ag, Exocytosis inh)
Cc1ccc(C(C[N+](=O)[O-])Sc2ccc(N)cc2)cc1 (stereo not drawn)	Beta2AR agonist 70, NTR1 agonist 54 | Beta2AR ag CP1 inactive | B2AR FAP counter inactive
CCOc1ccc2nc(SCC(=O)NNC(=O)c3ccco3)c(C)cc2c1	none
OCCN1CCN(CC(O)COc2ccc(C34CC5CC(CC(C5)C3)C4)cc2)CC1 (stereo not drawn)	Beta2AR agonist 61, ABHD5-PLIN5 inh 36, Exocytosis inh 72 | Beta2AR ag CP1 inactive | B2AR FAP counter inactive | ABHD5-PLIN5 conf inactive | HNF4 split-luc inactive | Exocytosis CP01 79
Cc1cc(N2CCN(C(c3ccccc3)c3ccccc3)CC2)n2ncnc2n1	none
CSc1nc(C)cc(Oc2ccc(=O)n(C)n2)n1	none
CC(C)(C)NC(=O)C(c1ccc(-c2ccccc2)cc1)n1c(=O)c(-c2ccccc2)nc2ccccc21 (stereo not drawn)	none (no result: Beta2AR agonist, NTR1 agonist)
CCSc1nc2ccccc2n1C(=O)c1ccc(S(=O)(=O)N2CCCCCC2)cc1	Beta2AR agonist 53 | Beta2AR ag CP1 57 | B2AR FAP counter inactive
CC1=NOC(=O)/C1=C\c1ccc(-c2ccc(Br)cc2C(=O)O)o1	none
O=C(NN=Cc1cccc2ccccc12)C1CC1	none (no result: NTR1 agonist)
COc1ccc(-c2nc(CS(=O)CC(=O)NCCCN3CCCC(C)C3)c(C)o2)cc1OC (stereo not drawn)	none
C=C1C(=O)[C@]23C[C@H]1CCC2[C@]1(C)CCC[C@@](C)(C(=O)O)C1C[C@@H]3O (stereo partly drawn)	ABHD5-PLIN5 inh 51 (no result: Beta2AR agonist, NTR1 agonist) | ABHD5-PLIN5 conf 46 | HNF4 split-luc 102
